Rows were chosen to be rich in hits. Some 1.4% of all compounds tested hit in one or more screens of this group.
MenB inh – inhibitors of Mycobacterium tuberculosis MenB enzyme | P9WNP5 | MenB enzyme assay, absorbance read-out | inhibition, % (test concentration not listed) | 100,000 compounds, 0.43% hits | AID 540299; in the data active = inhibition above about 21%, passing the limit was not always enough
Mtb MbtI inh – inhibitors of Mycobacterium tuberculosis siderophore enzyme MbtI; purified MbtI enzyme, fluorescence intensity read-out; inhibition, % (test concentration not listed); 100,000 compounds, 0.89% hits; AID 493033; in the data active = inhibition mostly above about 56%, no sharp cut-off; inactive = mostly below about 77%
AID504770 – E. coli YBA685 growth inhibition, screen for V. cholerae RctB inhibitors | E. coli YBA685 rctB-dependent plasmid, OD600 growth, 3 h; stronger effect = lower value | z-score (concentration not given with the values) | 130,000 compounds, 0.27% hits | AID 504770; in the data active = z-score below about -2, passing the limit was not always enough
PV pol inh – inhibitors of poliovirus RNA polymerase binding and polymerization; % elongation, % (compound at 16.7 µg/mL); 150,000 compounds, 0.66% hits; poliovirus polymerase elongation, fluorescence polarization; stronger effect = lower value; P03300; in the data active = % elongation below about 90%
Target sequence (P03300 1749-2209 limits assumed): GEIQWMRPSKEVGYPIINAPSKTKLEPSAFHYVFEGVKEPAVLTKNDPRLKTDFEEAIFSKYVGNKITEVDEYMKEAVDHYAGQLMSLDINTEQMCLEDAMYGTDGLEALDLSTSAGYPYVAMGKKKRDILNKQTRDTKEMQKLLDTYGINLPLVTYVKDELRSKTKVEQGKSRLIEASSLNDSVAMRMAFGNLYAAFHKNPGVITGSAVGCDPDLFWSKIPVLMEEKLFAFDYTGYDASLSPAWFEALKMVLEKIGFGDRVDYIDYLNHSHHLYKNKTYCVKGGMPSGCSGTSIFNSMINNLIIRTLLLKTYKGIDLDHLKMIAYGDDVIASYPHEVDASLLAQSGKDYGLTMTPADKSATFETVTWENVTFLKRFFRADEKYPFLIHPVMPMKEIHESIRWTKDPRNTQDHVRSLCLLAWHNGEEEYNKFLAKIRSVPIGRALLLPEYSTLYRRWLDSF
The depositor's hits bear a star; . = no result shown; ! = not confirmed by another sample.

SMILES	MenB inh	Mtb MbtI inh	AID504770	PV pol inh
Nn1c(SCCOc2ccccc2)nnc1-c1ccccc1	-30	34	1.1	79*
O=c1sn(-c2ccc(F)c(Cl)c2)c(=O)n1C1Cc2ccccc2C1	9	83*	-3.3*	95
COc1ccc(CC(=O)O)c(C(=O)O)c1	-6	12	0.4	101
N#CC1=C(S)NC(=O)CC1c1ccco1 (stereo not drawn)	-39	6	-0.35	79*
COc1ccc2c(c1)C(C(C#N)C#N)C(C#N)=C(N)O2 (stereo not drawn)	.	.	-2.4*	.
c1ccc(C2Nc3ccccc3C3OCCC23)cc1 (stereo not drawn)	.	-7	-0.7	.
COc1ccc2nc(N(Cc3cccnc3)C(=O)C3COc4ccccc4O3)sc2c1 (stereo not drawn)	.	.	.	112
O=S1(=O)CCC(NC(=S)SCCOc2ccccc2OCCO)C1 (stereo not drawn)	19	0	-3*	100
COc1ccc(CC(CN)c2ccccc2)cc1 (stereo not drawn)	36*	1	1.1	102
O=C1NC(=S)NC(=O)C1=C/C=C/c1ccco1	-44	62	0.8	72*
Oc1ccc(C(=S)N2CCN(c3cccc(Cl)c3)CC2)cc1	-40	59*	1.4	102
Cc1nn(-c2ccccc2)nc1CNS(=O)(=O)c1cccs1	.	.	-3.3*	.
O=c1cc(-c2ccccc2)nc(SCc2nc(-c3ccc(C(F)(F)F)cc3)no2)[nH]1	.	.	.	104
c1ccc(N2CN3CN2CN3c2ccccc2)cc1	-4	-220	1.5	104
N/C(=N\OC(=O)N1CCOCC1)c1ccccc1	8	-3	-2.7*	100
Cc1ccc(-n2c(C)cc(/C=N/NC3CCS(=O)(=O)C3)c2C)cc1 (stereo not drawn)	3	15	1.4	166
COC(=O)C(N)C12CC3CC(CC(C3)C1)C2 (stereo not drawn)	17	3	0.3	101
CN(C)S(=O)(=O)c1ccc(C(=O)Oc2cc(=O)[nH]c3ccccc23)cc1	-42	-152	0.2	89*
COc1ccc(CC(=O)Nc2cc(-c3cn4cccnc4n3)ccc2C)cc1OC	.	.	.	111
CCOC(=O)Cn1cnc2sc(C(=O)OCC)c(C)c2c1=O	48*	16	-0.7	102
CCCN1CCN(CCCNC(=O)c2cc3c(Cl)nc4ccccc4c3s2)CC1	.	.	.	67*
O=c1cc(NCCc2ccccc2)c2ccccc2o1	33*	22	2.3	103
Cc1ccsc1C=Nc1ccc(OC(F)(F)F)cc1	.	-10	-0.3	102
C=CCn1c(Cc2ccc(O)c(Cl)c2)n[nH]c1=S	-18	93*	2.9	101
COc1cccc(C(=O)Nc2cc3cc(OC)ccc3oc2=O)c1	.	.	.	85*
SMILES	MenB inh	Mtb MbtI inh	AID504770	PV pol inh
CCOC(=O)C1=C(C)NNC(=Nc2cccc(C)c2C)S1	-21	86*	0.6	80*
O=c1oc(Cl)c(Cl)c2ccccc12	-9	4	.	90*!
CSc1cccc(N2C(=O)C=CC2=O)c1	.	.	-2.2*	.
CCN1C(=O)/C(=C2\SC(=S)NC2=O)c2cc(Br)ccc21	.	.	0.4	.
O=C(Cn1cccc1)Nc1ccccc1Cl	-23	9	-0.6	98
CCCCN(C)C(=O)C1CCC(CNS(=O)(=O)c2ccc3c(c2)CC(C)N3C(C)=O)CC1 (stereo not drawn)	.	.	.	15*
N#Cc1cccc(COC(=O)c2ccccc2-n2cnnn2)c1	-2	-10	0.05	104
CC1CCN(c2cc3c(cc2F)c(=O)c(S(=O)(=O)c2ccc(Cl)cc2)cn3C)CC1	.	.	.	102
O=C1C=CC(=O)N1c1ccc2c(c1)OCO2	23	99*	-2*	102
COc1ccc(OC)c(N2C(=O)C=CC2=O)c1	.	97*	1.4	99
C/C(Nc1ccccc1C)=C1/CCOC1=O	.	.	0.7	.
CCCCN(C)Cn1ncn(C)c1=S	-12	29	0.9	98
C/S(=N\S(=O)(=O)c1cccc2nsnc12)c1ncccc1C(F)(F)F (stereo not drawn)	.	.	1.1	.
O=C(c1nc(-c2ccccc2)n(-c2ccccc2)n1)N1CCCCC1	.	.	-0.95	.
Cc1ccccc1N1CCN(C(=O)c2c(C)oc3cc4c(C(=O)N5CCN(c6ccccc6C)CC5)c(C)oc4cc23)CC1	0	-2	-3.3*	103
CCOC(=O)c1sc(SCC(=O)c2ccc(Cl)cc2Cl)nc1C	1	0	-0.3	86*
O=C(NC1CCCCC1)c1sc(=S)n2c1[nH]c(=O)c1ccccc12	2	96*	1.9	98
CC(C)(C)c1cc(C(F)(F)F)nc(SCCNC(=O)c2cnn3cccnc23)n1	34*	-15	-0.05	101
CCOc1ccc(S(=O)(=O)N=C2C=CC(=O)C=C2)cc1	19	93*	-0.9	99
O=C1CSC(c2cccnc2)N1CC1CC1 (stereo not drawn)	-16	-9	-0.05	100
O=c1oc2c3ccccc3oc(=O)c2c2ccccc12	-3	22	0.25	99
CCOC(=O)c1c(NC(=O)c2cc(-c3ccc(Br)cc3)on2)sc(C)c1C	.	.	.	89*
Cc1cc(C)c(S(=O)(=O)N2CCCCC2)cc1C	.	.	-0.1	.
O=C1C=CC(=O)N1Cc1ccccc1	-3	-13	-2.5*	103
COc1ccc(NC(=O)CC2C(=O)N(c3ccccc3)C(=O)N2C2CCCCC2)cc1 (stereo not drawn)	.	.	.	108
SMILES	MenB inh	Mtb MbtI inh	AID504770	PV pol inh
CNC(=S)N/N=C/c1cccc(Cl)c1	-6	24	-0.5	13*
CCOc1ccc(NC(=O)CN2C(=O)CS/C2=C\C#N)cc1	-30	-9	-0.1	104
Cc1ccccc1NC(=O)CSc1nc2ccc(NC(=O)COc3ccccc3F)cc2s1	.	.	.	104
O=C(CCNS(=O)(=O)c1ccccc1)N1CCCC1	2	-8	0.25	102
O=C(c1ccc(F)cc1)N1CCc2ccccc2C1	-16	.	-0.55	85*
Cc1ccc(S(=O)(=O)NCC(=O)OCc2nnc(-c3ccccc3)o2)cc1C	-19	-14	-0.3	98
CCOC(=O)c1c(C)[nH]c(C)c1S(=O)(=O)N1CCCC(C(=O)Nc2ccccc2OCC)C1 (stereo not drawn)	.	.	.	-7.0*
Cn1c(C(=O)O)ccc1S(=O)(=O)N1CCN(c2ccc(C(F)(F)F)cn2)CC1	13	-6	0.3	105
COc1ccc(CCNC(=O)c2ccc3c(c2)N(Cc2ccccc2)C(=O)c2ccccc2S3=O)cc1OC (stereo not drawn)	.	.	.	-15*
CC(O)CNCc1ccc(-c2ccccc2)o1 (stereo not drawn)	8	2	-0.1	100
Cc1ccc(S(=O)(=O)NC(C)C(=O)N2CCN(c3cccc(Cl)c3)CC2)cc1 (stereo not drawn)	-22	1	-0.55	102
COC(=O)c1cc2c(ccn2-c2ccc(F)cc2)n1CC(=O)c1ccc(OC)cc1	1	-4	0.45	101
COC(=O)NCCSc1nnnn1-c1ccccc1	31*	8	1.9	101
Cc1cc(=O)[nH]c2c(C)c(Cl)ccc12	29*	2	-0.7	101
CCOc1ccc(Nc2ncccc2C#N)cc1	-8	14	-0.65	104
Cc1c(C(=O)NNc2ncnc3sc4c(c23)CCCC4)oc2ccccc12	-21	-5	-4.2*	104
O=C(Cc1ccccc1)N/N=C/c1ccc(N2CCOCC2)cc1	12	99	0	103
c1ccc2c(c1)nc(N1CCCC1)c1nncn12	-22	-2	-0.35	102
O=C(SC1=NCCc2ccccc21)c1ccccc1	-24	1	-1.6	103
